{"source": "PubChem BioAssay (EPA / NIEHS)", "note": "More than one record can exist for a structure, and the calls need not agree. Activity calls are given as the source filed them. How the source made its calls: active means hit-call score of the fitted dose curve at least 0.9, where 1 is the maximum; inactive means score below 0.9."}
{"read-out": "MicroRNA 122 (MIR122), gene 406906", "assay": "LTEA_HepaRG_MIR122: Life Technologies and Expression Analysis (LTEA) Assay for MicroRNA 122 (MIR122) using HepaRG (AID 2283516)", "settings": "mRNA level, 48 h; actives raise or lower the signal", "method": "LTEA_HepaRG is a cell based, multiplexed-readout assay that uses HepaRG, a human liver cell line, with measurements taken at 48 hours after chemical dosing on a 96-well plate.LTEA_HepaRG_MIR122 is one of 102 assay component(s) measured in the LTEA HepaRG cell culture assay. It is a marker of MicroRNA.Data from the assay component LTEA_HepaRG_MIR122 was analyzed into 1 endpoint. This assay endpoint, LTEA_HepaRG_MIR122, was analyzed with bidirectional fitting relative to DMSO as the negative control and baseline of activity. Using a type of inducible reporter, measures of mRNA induction for gain or loss-of-signal activity can be used to understand regulation of transcription factor activity. To generalize the intended target to other relatable targets, this assay endpoint is annotated to the microrna intended target family, where the subfamily is post-transcriptional regulation.\nA total of 1060 chemcials from the ToxCast library were tested in eight-point concentration-response experiments. Cell culture and cytotoxicity assays were conducted at Thermo Fisher Scientific's Custom Services facility (Madison, WI). A single lot of human HepaRG cells (Thermo Fisher Scientific, Frederick, MD) was used for the cell culture experiments. 96-well format collagen type I coated plates of human HepaRG cells were prepared using established methods. Briefly, cryopreserved HepaRG cells were thawed, plated at a density of approximately 100,000 cells/well in HepaRG Thaw, Plate, and General Purpose media (HPRG770, Thermo Fisher Scientific), and incubated for 48 hours. 0.5% DMSO was selected as vehicle control to balance the requisite need of DMSO in HepaRG cultures to maintain differentiation (for example, baseline metabolism, proportions of hepatocytes vs. cholangiocytes), while enabling further hepatic receptor pathway activation (for example, PXR and CAR) in response to chemical exposure. 48 hours after plating, the culture medium was replaced with HepaRG Serum-Free Incudtion Media. Cells were exposed to each test chemical in duplicate and maintained in CO2 incubators for another 48 hours. Chemical plates were thawed to room temperature and 200x concentrations of treatment groups were prepared. 8-point conentration-reponse curves were made with the highest exposure at 100 uM, followed by half-log dilutions, all in 0.5% DMSO. Each test plate contained variouse controls, induction positive controls (1mM phenobarbital), cytotoxicity positive controls ([…] aflatoxin B1), vehicle controls (0.5% DMSO), and total lysis controls (0.5% DMSO). Cell morphology images were taken using an Essen IncuCyte FLR automated microscope, with six 96-well plates imaged in about 24 minutes. Images were captured and exported and JPEG files. Spent culture media was transfered to black-well plates for the LDH assay, and remaining media was sorted at -80 C for later use. Cells were treated with RLT buffer and frozen until shipped for gene expression analysis. Total RNA was isolated from the cell suspension in 75 uL of Buffer RLT (Qiagen, Germantown, MD 20874) by Quintiles/Expression Analysis (Durham, NC) using a custom isolation procedure. Total RNA from each plate well was transferred to a preamplification plate. Fluidigm's 96.96 Dynamic ArrayTM (Fluidigm, Amsterdam, the Netherlands) technology was used for gene expression analyses by quantitative reverse transcription polymerase chain reaction (qRT-PCR, performed by Quintiles/Expression Analysis, Durham, NC)89. Standard TaqManTM Assays (Applied Biosystems/ThermoFisher Scientific, Foster City, CA) were used to assess the expression of 93 genes selected based on their selectivity and sensitivity to important hepatic receptors known to be modulated by environmental chemicals; importance in human hepatocyte functionality; and hepatotoxicity. […]"}
{"molecule": "CC(C)(c1ccccc1)c1ccc(O)c(C(C)(C)c2ccccc2)c1", "AC50": "78 µM (active)"}
{"molecule": "CCCCCCCCc1ccc(O)cc1", "outcome": "inactive"}
{"molecule": "CC12CC1(C)C(=O)N(c1cc(Cl)cc(Cl)c1)C2=O", "note": "(stereo unspecified)", "outcome": "inactive"}
{"molecule": "O=[N+]([O-])c1ccc(O)c([N+](=O)[O-])c1", "AC50": "23.1 µM (active)"}
{"molecule": "CC(C)(C)CC(C)(C)c1ccc(O)cc1", "outcome": "inactive"}
{"molecule": "O=C(O)C(Cl)(Cl)Cl", "outcome": "inactive"}
{"molecule": "CN(C)N=O", "outcome": "inactive"}
{"molecule": "C[C@]12CCC(=O)C[C@@H]1CC[C@@H]1[C@@H]2CC[C@]2(C)[C@@H](O)CC[C@@H]12", "outcome": "inactive"}
{"molecule": "COc1cc(-c2ccc(N)c(OC)c2)ccc1N", "outcome": "inactive", "AC50": "79.7 µM (active)"}
{"molecule": "NC(=O)O", "outcome": "inactive"}
{"molecule": "CCOP(=S)(OCC)SCSP(=S)(OCC)OCC", "outcome": "inactive"}
{"molecule": "CCOP(=S)(OCC)Oc1nc(Cl)c(Cl)cc1Cl", "outcome": "inactive"}
{"molecule": "CCN1CCC2(CC1)COc1cc3c(cc12)N(C(=O)c1ccc(-c2ccc(-c4nnc(C)o4)cc2C)cc1)CC3", "outcome": "inactive"}
{"molecule": "CC(=O)[O][Hg][c]1ccccc1", "outcome": "inactive"}
{"molecule": "O=C1C2(Cl)C3(Cl)C4(Cl)C(Cl)(Cl)C5(Cl)C3(Cl)C1(Cl)C5(Cl)C24Cl", "note": "(stereo unspecified)", "AC50": "93.8 µM (active)"}
{"molecule": "ClC1(Cl)C2(Cl)C3(Cl)C4(Cl)C(Cl)(Cl)C5(Cl)C3(Cl)C1(Cl)C5(Cl)C24Cl", "note": "(stereo unspecified)", "outcome": "inactive"}
{"molecule": "Cc1ccccc1N", "outcome": "inactive"}
{"molecule": "O=c1[nH]c(=O)[nH]c(=O)[nH]1", "outcome": "inactive"}
{"molecule": "Oc1cccc2cccnc12", "outcome": "inactive"}
{"molecule": "ClCC(Cl)CCl", "outcome": "inactive"}
{"molecule": "C=C(C)C(=O)[O][Sn]([CH2]CCC)([CH2]CCC)[CH2]CCC", "outcome": "inactive"}
{"molecule": "C[C@@H]1C[C@@H]([C@H](O)CC2CC(=O)NC(=O)C2)C(=O)[C@@H](C)C1", "AC50": "10.6 µM (active)"}
{"molecule": "CCC(=O)C(CC(C)N(C)C)(c1ccccc1)c1ccccc1", "note": "(stereo unspecified)", "outcome": "inactive"}
{"molecule": "O=C(Nc1ccc2[nH]ccc2c1)c1cc2cc(F)ccc2n1Cc1cccc(F)c1", "AC50": "24.9 µM (active)"}
{"molecule": "CC(C)(OO)c1ccccc1", "outcome": "inactive"}
{"molecule": "CCC(C)(C)c1ccc(O)c(C(C)(C)CC)c1", "outcome": "inactive"}
{"molecule": "Cn1sc(Cl)cc1=O", "outcome": "inactive"}
{"molecule": "O=C(O)C(F)(F)C(F)(F)C(F)(F)C(F)(F)C(F)(F)C(F)(F)F", "outcome": "inactive"}
{"molecule": "CC(C)(C)c1cc(O)ccc1O", "outcome": "inactive"}
{"molecule": "C=CC(=O)OCCCCCC(C)C", "outcome": "inactive"}
